Source: PubChem (National Center for Advancing Translational Sciences (NCATS))
GLS inh = qHTS for Inhibitors of Glutaminase (GLS); GLS enzymatic activity, qHTS titration; 0.21% of 410,000 active; Potency, µM (doses to about 45.5 µM), most hits filed as inhibitors; Glutaminase kidney isoform, mitochondrial (Homo sapiens), O94925
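Two-point fluorescence kinetic (t0, 30 min RT) for hKGA; glutamate detected via glutamate oxidase–HRP–Amplex Red. Substrate: 1 mM L-glutamine solution; buffer 45 mM KH2PO4, pH 8.2.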
L3MBTL1 block = qHTS Assay for the Inhibitors of L3MBTL1 | Lethal(3)malignant brain tumor-like protein 1 (Homo sapiens), Q9Y468 | AlphaScreen L3MBTL1–H3K9me1 peptide binding | Potency, µM (top dose mostly 57.1 µM), most hits filed as inhibitors | 0.66% of 230,000 active | AID 485360, 2010; also: nearly all actives have a fitted effect of over 60% in size
Target sequence (Q9Y468 whole entry, looked up): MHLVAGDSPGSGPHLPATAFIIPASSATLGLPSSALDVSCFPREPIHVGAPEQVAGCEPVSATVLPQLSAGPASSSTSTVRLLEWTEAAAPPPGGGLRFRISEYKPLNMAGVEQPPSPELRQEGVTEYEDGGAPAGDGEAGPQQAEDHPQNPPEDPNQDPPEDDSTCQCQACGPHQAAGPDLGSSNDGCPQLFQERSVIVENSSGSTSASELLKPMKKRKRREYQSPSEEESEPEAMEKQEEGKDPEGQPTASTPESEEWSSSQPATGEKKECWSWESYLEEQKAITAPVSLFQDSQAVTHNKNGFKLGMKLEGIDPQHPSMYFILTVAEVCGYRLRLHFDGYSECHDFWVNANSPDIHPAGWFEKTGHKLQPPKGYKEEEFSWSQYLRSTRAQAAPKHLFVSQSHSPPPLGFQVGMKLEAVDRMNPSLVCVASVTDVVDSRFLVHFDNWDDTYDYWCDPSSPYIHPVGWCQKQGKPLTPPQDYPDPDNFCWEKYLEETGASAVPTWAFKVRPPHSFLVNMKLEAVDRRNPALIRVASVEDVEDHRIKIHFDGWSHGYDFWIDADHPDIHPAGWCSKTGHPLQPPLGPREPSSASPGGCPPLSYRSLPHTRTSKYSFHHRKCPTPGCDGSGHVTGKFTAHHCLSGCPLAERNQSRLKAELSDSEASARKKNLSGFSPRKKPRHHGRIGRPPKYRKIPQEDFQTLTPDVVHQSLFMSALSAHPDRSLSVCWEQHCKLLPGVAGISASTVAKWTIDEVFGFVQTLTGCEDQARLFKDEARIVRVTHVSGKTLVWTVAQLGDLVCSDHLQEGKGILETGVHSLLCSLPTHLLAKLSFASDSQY
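First, the protein-peptide complex forms for 30 min at room temperature (L3MBTL1 50 nM, biotinylated H3K9me1 peptide 75 nM). Next, compounds are pin-transferred and incubated 30 min. Finally, AlphaScreen beads are added and read after 30 min.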
BAZ2B block = qHTS Assay for Inhibitors of BAZ2B; Potency, µM (titrated, usually from 114 µM), actives largely listed as inhibitors; 4.4% of 360,000 active; AlphaScreen BAZ2B-H3K14Ac peptide displacement; AID 504333, 2011; also: nearly all actives have a fitted effect of over 60% in size
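In this displacement format the biotinylated H3(5-23) peptide acetylated at Lys14 serves as ligand at 50 nM, with BAZ2B at 50 nM in PBS pH 7.4 containing 0.01% Tween-20. Donor and acceptor beads are 10 ug/mL final.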
HP1b binding inh = HTS for Inhibitors of HP1-beta Chromodomain Interactions with Methylated Histone Tails | 0.56% of 390,000 active | AlphaScreen HP1-beta / biotin-H3K9me3 peptide binding | Potency, µM (series often up to 114 µM), actives largely listed as inhibitors | AID 540317, 2011 | Chromobox protein homolog 1 (Homo sapiens), P83916; also: nearly all actives have a fitted effect of over 70% in size
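AlphaScreen: HP1-beta (50 nM) preformed 30 min with biotin-H3(1-18)K9me3 peptide (50 nM) in PBS pH 7.4, 0.01% Tween-20. Compound added for 30 min at RT, then streptavidin donor/nickel chelate acceptor beads (10 ug/mL) for 30 min.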
JMJD2A Tudor = qHTS Assay for Inhibitors of JMJD2A-Tudor Domain. AID 504339, 2011. Potency, µM (titrated, usually from 114 µM), hits mostly inhibitors. 4.4% of 390,000 active. AlphaScreen JMJD2A-Tudor / H3K4me3 peptide binding. Lysine-specific demethylase 4A (Homo sapiens), O75164; also: nearly all actives have a fitted effect of over 50% in size
G9a inh = qHTS Assay for Inhibitors of Histone Lysine Methyltransferase G9a. Histone-lysine N-methyltransferase EHMT2 (Homo sapiens), Q96KQ7. G9a H3K9 monomethylation, AlphaScreen, 2 h. Potency, µM (titrated, usually from 102 µM), usual class: inhibitors. 8.8% of 350,000 active. AID 504332, 2011; also: nearly all actives have a fitted effect of over 75% in size
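Step 1: enzyme (final 20 nM) with compound, 15 min RT. Step 2: substrate peptide 500 nM and SAM 20 uM, 2 h RT. Step 3: anti-H3K9me1 antibody and AlphaScreen beads, 10 min, then plate read.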
Each line names hits and unclear results; the compound was inactive in the other large screens. Hits are enriched below; roughly 10% of the tested compounds scored in any of these assays. Calls follow the shape of the dose curve; as a rule, active = well fitted curve in the direction sought with a large enough effect; inconclusive = small, poorly fitted or top-dose-only effect, or another doubt; inactive = no such curve, though single readings can be large; an effect the other way counts as inactive or inconclusive.

CC(/C=N/Nc1nc(C)cc(C)n1)=C\c1ccc(C(C)C)cc1	HP1b binding inh inconclusive, G9a inh 39.8µM
Cc1ccccc1C(=O)Nc1cc2c(cc1N1CCCCC1)n(C)c(=O)n2C	BAZ2B block 25µM, JMJD2A Tudor inconclusive, G9a inh 16µM (no result: L3MBTL1 block)
CC(NCCOCCOc1ccccc1)c1ccccc1 (stereo not given)	none
COc1ccccc1NC(=O)N1CCCC1	none
O=C(Nc1cccc(C(F)(F)F)c1)c1scc2c1OCCO2	JMJD2A Tudor 50.1µM
CCN(C(=O)CN(C)S(=O)(=O)c1ccc2c(c1)c(=O)n(C)c(=O)n2C)c1ccc(OC)cc1	none (no result: L3MBTL1 block)
O=C(C=Cc1ccco1)c1cc(Cl)ccc1O	HP1b binding inh 50µM, JMJD2A Tudor 22µM (no result: L3MBTL1 block, BAZ2B block, G9a inh)
O=C(c1noc2c1CCCCC2)N1CCN(c2cccc(C(F)(F)F)c2)CC1	none (no result: L3MBTL1 block)
CCCCN(CC)C(=O)CSc1nc2ccccc2c(=O)n1Cc1ccco1	none (no result: L3MBTL1 block)
COCCCNC(=O)CSc1nc2c(sc3ccccc32)c(=O)n1CCc1ccc(OC)c(OC)c1	none (no result: L3MBTL1 block)
CCn1c(C(=O)Nc2cc(C)cc(C)c2)cc2sc(Cl)cc21	none (no result: L3MBTL1 block)
Oc1ccc(N=Cc2ccc(OCc3ccccc3)cc2)cc1	L3MBTL1 block inconclusive, BAZ2B block inconclusive, HP1b binding inh inconclusive, JMJD2A Tudor inconclusive, G9a inh 2.51µM
CS(=O)(=O)c1ccc2nc(NC(=O)c3ccccc3Br)sc2c1	G9a inh 50µM
O=C(CCN1C(=O)/C(=C\c2cccs2)SC1=S)Nc1ccccn1	L3MBTL1 block inconclusive, BAZ2B block inconclusive, G9a inh inconclusive
C[C@H]1CN([C@@H](C)CO)C(=O)Cc2cc(NC(=O)CCN3CCOCC3)ccc2O[C@@H]1CN(C)Cc1ccc(Oc2ccccc2)cc1	JMJD2A Tudor 44.7µM (no result: BAZ2B block, G9a inh)
S=C(NCc1ccco1)N1CCN(c2cccc(Cl)c2)CC1	G9a inh inconclusive
CC(/C=N/NC(=O)c1ccncc1)=C\c1ccc(C(C)C)cc1	L3MBTL1 block inconclusive
Cc1ccccc1/C=C1\SC(=S)N(/N=C/c2cc([N+](=O)[O-])ccc2O)C1=O	BAZ2B block 22µM, JMJD2A Tudor inconclusive, G9a inh 45µM (no result: L3MBTL1 block)
COc1ccc(C2C(C(C)=O)=C(C)Nc3ncnn32)cc1[N+](=O)[O-] (stereo not given)	JMJD2A Tudor 89µM (no result: L3MBTL1 block)
CCOC(=O)C1=C(c2ccccc2)NC(SC)=C(C#N)C1c1ccco1 (stereo not given)	JMJD2A Tudor inconclusive, G9a inh 45µM
CCc1nn(CCCC(=O)NCc2ccc(OC)c(OC)c2)c(=O)c2cc3occc3n12	none (no result: L3MBTL1 block)
COc1cccc(NC(=O)CCc2nnc3n(CC(C)C)c(=O)c4ccccc4n23)c1	G9a inh inconclusive (no result: L3MBTL1 block)
Cc1ccc2cc(C(c3nnnn3C3CCCC3)N3CCN(c4ccc(F)cc4)CC3)c(=O)[nH]c2c1 (stereo not given)	G9a inh 11µM
CCn1c(CCn2ccnc2C)n[nH]c1=S	JMJD2A Tudor 22µM, G9a inh inconclusive
CCC1(c2ccccc2)NC(=O)N(CC(=O)Nc2cc(Cl)ccc2N2CCOCC2)C1=O (stereo not given)	G9a inh 35µM
Cc1ccc(-n2c(C3CC3c3ccc(Cl)cc3)n[nH]c2=S)cc1 (stereo not given)	G9a inh 2µM (no result: L3MBTL1 block)
COc1ccc(-c2cn3c4c(sc3n2)CCCC4)cc1	BAZ2B block inconclusive, G9a inh 50µM (no result: GLS inh, L3MBTL1 block)
COc1ccc(-c2nc(O)c3cnccn23)cc1	G9a inh inconclusive
CSCSC1=C(C#N)C(c2ccc(Cl)cc2)C(C(C)=O)=C(C)N1 (stereo not given)	G9a inh 7.9µM (no result: GLS inh, HP1b binding inh, JMJD2A Tudor)
S=c1[nH]nc(-c2n[nH]c3c2CCC3)n1/N=C/C=C/c1ccccc1	GLS inh inconclusive, JMJD2A Tudor 50µM (no result: L3MBTL1 block, G9a inh)
CCn1ccc2c(OCC(=O)Nc3ccc(OC)cc3OC)cccc2c1=O	none (no result: L3MBTL1 block)
CC(C)=CC(=O)Nc1ccc(Cl)cc1	none
CC1=C(C(=O)Nc2ccc(C)cc2C)C(CC(C)C)n2nc(SCc3ccccc3C)nc2N1 (stereo not given)	none (no result: L3MBTL1 block)
CNC(=O)c1cc2cc(OC)ccc2oc1=O	none (no result: L3MBTL1 block)
CC1(C)CC(NNCCC#N)=CC(=[N+]2CCCC2)C1	G9a inh 40µM (no result: L3MBTL1 block)
Cn1ncc(Cl)c1C(=O)Nc1nc2ccc(Cl)cc2s1	G9a inh 7.9µM
CCOc1ccc(NC(=O)c2cnn3c2NC(C)=C(C(=O)Nc2ccc(Cl)cc2)C3c2ccc(OC)c(OC)c2)cc1 (stereo not given)	none (no result: L3MBTL1 block)
COc1cc(C(=O)N/N=C/c2ccc3c(c2)c2ccccc2n3C)ccc1O	none (no result: L3MBTL1 block)
Cc1ccc(/C=N/n2c(C)n[nH]c2=S)o1	JMJD2A Tudor 5.01µM, G9a inh inconclusive
Cc1nnc(Sc2cc(NCCO)c([N+](=O)[O-])c3nonc23)s1	HP1b binding inh 13µM, JMJD2A Tudor inconclusive, G9a inh 2µM
COc1ccccc1NC(=O)c1ccccc1NS(C)(=O)=O	none
CN(c1nnc(NC(=O)Nc2ccc(Br)cc2)s1)C1CCCCC1	G9a inh inconclusive (no result: L3MBTL1 block)
CCC(C)NCCOCCOc1ccc(Cl)c(C)c1C (stereo not given)	HP1b binding inh inconclusive, JMJD2A Tudor 3.5µM, G9a inh inconclusive
CCn1cc(C(=O)O)c(=O)c2cc(F)c(N3CCN(C(=S)NC(=O)c4ccc(F)c(F)c4)CC3)cc21	G9a inh 50.1µM
O=C(CCCN1C(=O)/C(=C/c2ccc(F)cc2)SC1=S)Nc1ccc(C(=O)O)cc1	none (no result: L3MBTL1 block, BAZ2B block, HP1b binding inh, JMJD2A Tudor, G9a inh)
N#Cc1cc(C(=O)c2cc(Br)ccc2O)cn(C2CCCCC2)c1=O	BAZ2B block inconclusive (no result: G9a inh)
CSC1=C(C#N)C(c2ccccc2)C(C(C)=O)=C(C)N1 (stereo not given)	none
CCc1ccccc1N(c1nc(-c2ccc(OC)c(OC)c2)no1)c1nc(-c2ccc(OC)c(OC)c2)no1	none (no result: L3MBTL1 block)
CCc1nnc(N/N=C/c2ccc(N3CCC(C)CC3)c([N+](=O)[O-])c2)n1N	BAZ2B block inconclusive, JMJD2A Tudor inconclusive, G9a inh 50µM
CN1CCN(Cc2nc3ccccc3c(=O)n2Cc2nc(-c3ccc4ccccc4c3)cs2)CC1	BAZ2B block inconclusive, HP1b binding inh inconclusive, JMJD2A Tudor inconclusive, G9a inh inconclusive
O=C(CNC(=O)c1ccccc1C(=O)O)c1ccccc1	G9a inh 20µM
COc1cccc(Cn2ncc3c4sc(SC)cc4n(C)c3c2=O)c1	none (no result: GLS inh, L3MBTL1 block, BAZ2B block, HP1b binding inh, G9a inh)
